A selection: hits, their analogues and other compounds. The true share with any hit is near 3%.
GDH-TPI counter = GDH-TPI coupling enzyme inhibitors, primary screen, artefact control for M. tuberculosis FBA inhibitor project, biochemical, absorbance, full deck; 360,000 compounds, 1.2% hits; GDH-TPI coupled enzyme counterscreen, NADH absorbance; AID 588335, 2011; inhibition, % at 4.8 µM; in the data active = inhibition above about 30%;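 note: 0% = DMSO wells and 100% = wells lacking the enzyme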
Mtb BioA inh = M. tuberculosis BioA enzyme inhibitors, primary screen, biochemical, plate reader, single point, HTS. 360,000 compounds, 0.096% hits. purified M. tuberculosis BioA enzyme. inhibition, % at 9.99 µM; in the data active = inhibition above about 40%; inconclusive = no clear call, values can overlap the other calls
Mtb FBA inh = Mtb FBA enzyme inhibitors, primary screen, biochemical, fluorescence, strain H37Rv; Fructose-bisphosphate aldolase (Mycobacterium tuberculosis (strain ATCC 25618 / H37Rv)), …; purified M. tuberculosis FBA, fluorescence read-out; inhibition, % at 1 µM; 360,000 compounds, 2.3% hits; AID 588726, 2011; in the data active = inhibition above about 27%;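 note: 0% = vehicle and 100% = reference inhibitor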
Rv3671c protease = Rv3671c serine protease inhibitors, primary screen, biochemical, fluorescence polarization, M. tuberculosis H37Rv; inhibition, % at 5.96 µM; 320,000 compounds, 0.048% hits; P9WHR9; in the data active = inhibition above about 38%;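 note: extracellular domain of Rv3671c used as enzyme; 0% = enzyme with DMSO and 100% = no enzyme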
Target sequence (P9WHR9 whole entry, looked up, the tested form may be a part): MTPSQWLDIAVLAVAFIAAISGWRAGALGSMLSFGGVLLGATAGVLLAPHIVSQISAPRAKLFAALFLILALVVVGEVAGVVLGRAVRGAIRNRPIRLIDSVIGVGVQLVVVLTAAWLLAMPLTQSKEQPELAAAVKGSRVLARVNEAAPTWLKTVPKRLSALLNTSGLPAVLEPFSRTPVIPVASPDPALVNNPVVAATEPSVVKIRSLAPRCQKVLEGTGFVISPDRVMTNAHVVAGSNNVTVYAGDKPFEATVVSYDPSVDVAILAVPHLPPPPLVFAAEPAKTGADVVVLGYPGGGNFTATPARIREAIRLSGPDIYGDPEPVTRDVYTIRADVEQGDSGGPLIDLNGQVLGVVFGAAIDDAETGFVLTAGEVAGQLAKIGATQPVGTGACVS
FadD28 FP inh = inhibitors of FadD28 bisubstrate probe binding, primary screen, biochemical, fluorescence polarization, single point; AID 588549, 2011; 360,000 compounds, 0.22% hits; inhibition, % at 12.5 µM; Mycobacterium tuberculosis FadD28 fatty-acid-AMP ligase; in the data active = inhibition above about 8.5%, passing the limit was not always enough; inconclusive = no clear call, values can overlap the other calls
Active calls of the source: *; ? = inconclusive; nt = no result given; + = active, no number.

SMILES	GDH-TPI counter	Mtb BioA inh	Mtb FBA inh	Rv3671c protease	FadD28 FP inh
Nc1nc(Nc2ccc(Cl)cc2)nc(NCCO)c1[N+](=O)[O-]	20.7	-1.0	2.2	1.8	-2.2
Nc1ncnc2nc(SCc3ccccc3)[nH]c12	-16.1	0.4	-1.4	5.1	-5.2
COC(=O)c1ccc(-c2ccc(/C=N/N3C(=O)C4C5C=CC(C6CC56)C4C3=O)o2)cc1 (stereo unspecified)	34.4*	nt	4.3	-12.6	-0.9
Cc1c(C)c2ccc(OCC(=O)Nc3nccs3)cc2oc1=O	16.7	2.9	65.4*	-5.6	-0.2
C=CCN1C(c2ccccc2)=CS/C1=C(\C#N)c1nnc2n1CCCCC2	17.2	1.5	-6.2	7.9	-3.4
Cc1ccc2nc(-c3ccccc3N)[nH]c2c1	6.3	0.1	+	-0.1	-3.2
O=C(O)CCc1nn2c3ccccc3n(CC(=O)c3ccccc3)c2nc1=O	-4.7	nt	26.8	0.2	-1.0
Cc1cc(/C=N/NC(=O)c2cccs2)c(C)n1-c1ccccc1	32.7*	2.0	-2.6	-1.0	-0.1
Cc1c(OCC(=O)N2CCC(C(N)=O)CC2)ccc2c3c(c(=O)oc12)CCC3	17.6	3.3	16.7	2.3	-1.5
COc1cccc(/C=N/NC(=O)c2cccc(N3CCCC3=O)c2)c1	4.5	3.3	0.3	0.0	-1.5
CCOC(=O)C1(CCc2ccccc2)CCN(C(=O)C2=C(C)OCCO2)CC1	1.9	nt	1.4	-0.7	-0.9
C[C@H](CO)N1C[C@H](C)[C@@H](CN(C)Cc2ccc(Oc3ccccc3)cc2)Oc2ccc(NC(=O)Nc3ccc(C(F)(F)F)cc3)cc2CC1=O	nt	-2.9	nt	nt	nt
O=C(CN1C(=O)S/C(=C\c2ccccc2Cl)C1=O)NCCCn1ccnc1	35.3*	0.0	2.7	1.3	0.3
COc1ccc(NC(=O)CCC(=O)Nc2ccc3nc(N4CCOCC4)cc(C)c3c2)c(OC)c1	-5.5	-5.5	14.0	-3.8	-3.1
O=C(C[C@@H]1CC[C@H]2[C@@H](COC[C@@H](O)CN2Cc2ccccc2)O1)N[C@H]1CCN(Cc2ccccc2)C1	nt	-2.2	nt	nt	nt
O=C(CCn1cnc2ccccc21)N/N=C/C=C/c1ccccc1	20.7	1.1	1.5	-2.4	-3.9
FC(F)(F)c1cc(-c2ccccc2)nc(NCC2CCCO2)n1 (stereo unspecified)	3.3	2.7	-0.7	-1.0	1.2
COc1cccc(CN(C)Cc2cc(=O)oc3cc(O)c(Cl)cc23)c1	9.0	-0.1	164.3*	4.4	-1.2
COc1ccc(C(=O)OCC(=O)N(Cc2ccccc2)Cc2ccccc2)c(O)c1	8.8	-1.9	-2.8	nt	-0.4
Cc1cccc2sc(NC(=O)c3ccc(NS(=O)(=O)c4cccs4)cc3)nc12	32.3*	-1.8	8.4	-156.1	-0.8
COc1cccc(/C=N/NC(=O)CC2C(=O)NN=C2C)c1O (stereo unspecified)	-6.3	-1.3	-2.2	3.8	-3.2
C[C@@H]1CN([C@@H](C)CO)C(=O)c2cc(NC(=O)CCCN(C)C)ccc2O[C@@H](C)CCCCO[C@H]1CN(C)CC1CCCCC1	nt	0.6	nt	nt	nt
Cc1cc(C)nc(NC(=O)/C=C/c2cccs2)c1	47.4*	0.1	-3.8	-5.0	-4.5
O=C(N/N=C\c1ccc(O)c([N+](=O)[O-])c1)c1ccccc1-n1cccc1	46.5*	-2.5	-12.0	-8.7	-1.0
CC1(c2ccncc2)Nc2ccccc2-c2nc3ccccc3n21 (stereo unspecified)	7.5	0.4	158.2*	-2.4	-2.4
SMILES	GDH-TPI counter	Mtb BioA inh	Mtb FBA inh	Rv3671c protease	FadD28 FP inh
Cn1c(=O)n(C)c2cc(/C=N/N=C3/NC(=O)C(CC(=O)O)S3)ccc21 (stereo unspecified)	38.0*	nt	-0.8	-9.8	-2.0
S=c1nc(-c2ccccc2)n(Cc2cccnc2)c2c1CCCC2	nt	nt	nt	3.8	nt
Cn1c(NC(=O)/C=C/c2ccccc2)cc(=O)n(C)c1=O	61.7*	-1.3	-0.8	2.0	-2.2
COc1ccc(-c2cc3nc(C)n(N)c(=O)c3s2)cc1	32.4*	-0.2	+	-0.8	-2.5
COc1ccc(C(=O)N/N=C\c2ccc(OC)c(COc3ccccc3Br)c2)c(OC)c1	35.4*	-7.2	7.7	-98.9	nt
O=C(O)c1cc(N/N=C/c2ccc(N3CCOCC3)cc2)ccc1Cl	68.8*	0.8	2.3	-1.4	0.5
COc1ccc(C(=O)c2cnc(/N=C/N(C)C)s2)cc1	32.9*	nt	2.2	-16.1	-0.5

Screening results deposited in PubChem BioAssay by several laboratories.
